Reference: PubChem BioAssay (NCI)
About 83,000 compounds went through this panel and 20% of them were active in at least one assay; those are over-represented in the sample as a whole.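 Assay: single dose, 48 h. Readout: percent growth (0 = no net growth; negative = cell death). Active: <10.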 The source made the active and inactive calls.

Legend:
Assay in all cases: NCI-60 one-dose screen, 48 h (100 = growth as untreated, 0 = no growth, -100 = all killed)
Settings in all cases: 10 µM unless noted
[1] = test system: HCT-15 colon
[2] = test system: HT29 colon
[3] = test system: SNB-19 CNS
[4] = test system: U251 CNS
[5] = test system: PC-3 prostate
[6] = test system: SK-MEL-5 melanoma
[7] = test system: UACC-62 melanoma
[8] = test system: LOX IMVI melanoma
[9] = test system: SK-MEL-28 melanoma
[10] = test system: SNB-75 CNS

Measured: growth

O=C(Nc1cc(F)cc2cccnc12)c1cnc(N2CCOCC2)cn1
inactive: [1] 32.4% | [2] 30.1% | [3] 88.6% | [4] 94.6% | [5] 62.9% | [6] 83.5% | [7] 84.9% | [8] 19.4% | [9] 77.4%

Oc1ccc(CSc2nnc(-c3ccc(Cl)cc3)o2)c2cccnc12
active: [7] 5.12% | [8] 4.17%
inactive: [1] 14.4% | [2] 102% | [3] 16.5% | [4] 10.5% | [5] 21.4% | [6] 11.1% | [9] 26.6%

O=C1[C@@H]2Cc3c([nH]c4ccccc34)[C@H](c3c(Cl)cccc3Cl)N2C(=O)CN1C1CCN(Cc2c(F)cccc2F)CC1
active: [8] -47.1%
inactive: [1] 52.2% | [2] 63.9% | [3] 81.7% | [4] 73.5% | [5] 69.9% | [6] 53.4% | [7] 76.8% | [9] 75%

O=C(/C=C/c1cn(-c2ccccc2)nc1-c1ccc(Cl)cc1)c1cc2ccccc2oc1=O
inactive: [1] 58.9% | [2] 62.1% | [3] 54.3% | [4] 35.1% | [5] 53.3% | [6] 72% | [7] 52.7% | [8] 37.3% | [9] 93%

O=C(/C=C1\C=CN(CCCCF)c2ccccc21)n1ccc2ccccc21
inactive: [1] 102% | [2] 107% | [3] 105% | [4] 105% | [5] 103% | [6] 98.8% | [7] 89.2% | [8] 106% | [9] 108%

CCN(CC)CCCC(C)NCC(=O)NC(c1ccc2c(c1)OCO2)c1cc(Cl)c2cccnc2c1O (stereo not given)
active: [6] -77.4% | [7] -17.6% | [8] -30.1%
inactive: [1] 20.6% | [2] 23.6% | [3] 38.1% | [4] 30.2% | [5] 20.1% | [9] 46.5%

CCCCOc1ccc(S(=O)(=O)N2CCN(c3nccc(N4CCOCC4)n3)CC2)cc1
inactive: [2] 13.5% | [3] 71.4% | [4] 27.2% | [5] 41.3% | [6] 46.8% | [9] 21.1%
active: [1] 7.04% | [7] -7.93% | [8] -67.9%

NC(=S)N/N=C(/C=C/c1cn(-c2ccccc2)nc1-c1ccc(Cl)cc1)c1cc2ccccc2oc1=O
inactive: [1] 19.9% | [2] 36.1% | [3] 47.6% | [4] 35.4% | [5] 28% | [6] 30.4% | [7] 49.6% | [8] 36% | [9] 73%

O=C(CCCCCCN1CC(=O)N2[C@@H](c3cc(F)cc(F)c3)c3[nH]c4ccccc4c3C[C@H]2C1=O)NO
inactive: [1] 96.7% | [2] 47.8% | [3] 65.9% | [4] 57.3% | [5] 48.5% | [6] 47.2% | [7] 21.4% | [8] 19.6%

O=C(CCCCCCN1CC(=O)N2[C@@H](c3cccc(Cl)c3)c3[nH]c4ccccc4c3C[C@H]2C1=O)NO
active: [8] -80.3%
inactive: [1] 85.7% | [2] 30.6% | [3] 61.2% | [4] 44.9% | [5] 42.6% | [6] 33.6% | [7] 16% | [9] 40.2%

NNC(=O)c1sc2nc(-c3cnccn3)cc(-c3cccs3)c2c1N
inactive: [1] 89.9% | [2] 106% | [3] 88.2% | [4] 90% | [5] 90.1% | [6] 97.2% | [7] 93.7% | [8] 83.2% | [9] 101%

Oc1ccc(CSc2nnc(-c3ccncc3)n2-c2ccccc2)c2cccnc12
inactive: [1] 15.1% | [2] 96% | [3] 12.7% | [4] 15.8% | [5] 18.9% | [8] 20.4% | [9] 29.4%
active: [6] 1.83% | [7] -4.64%

COc1ccc(-c2nnc(SCc3ccc(O)c4ncccc34)o2)cc1
active: [6] 9.31%
inactive: [1] 10.1% | [2] 89.1% | [3] 22.3% | [4] 20% | [5] 26.2% | [7] 42.8% | [8] 19.7% | [9] 41.7%

O=C1[C@H]2Cc3c([nH]c4ccccc34)[C@@H](c3c(Cl)cccc3Cl)N2C(=O)CN1C1CCN(Cc2ccccc2)CC1
active: [2] 9.36% | [8] -31.2%
inactive: [1] 25.5% | [3] 89.6% | [4] 50.1% | [5] 77.8% | [6] 84.6% | [7] 72.5%

CCOC(=O)c1c(NC(=O)c2cccc(C(F)(F)F)c2)sc2c(CN3CCN(C)CC3)c(O)ccc12
inactive: [6] 52.7%
active: [1] -82.3% | [2] -31.6% | [3] -53.9% | [4] -79.1% | [5] -33.9% | [7] -67.5% | [8] -94.7% | [9] -60.5%

O=C(COc1ccc(/C=C2\SC(=O)NC2=O)cc1)Nc1ccc(C(=O)/C=C/c2cc3ccccc3nc2Cl)cc1
inactive: [1] 76.8% | [3] 82% | [4] 69% | [5] 65.6% | [6] 33.5% | [7] 70.6% | [8] 47.8% | [9] 99.2%
active: [2] 4.19%

Oc1ccc(CSc2nnc(-c3ccccc3)o2)c2cccnc12
active: [6] 6.95% | [7] 5.32% | [8] 5.66%
inactive: [1] 10.6% | [2] 88.8% | [3] 17% | [4] 10.9% | [5] 21.8% | [9] 21.7%

COc1ccc(-c2nnc(SCc3ccc(O)c4ncccc34)n2-c2ccccc2)cc1
active: [1] 9.65% | [6] -11% | [7] 2.62% | [8] -10.9%
inactive: [2] 59.2% | [3] 14.4% | [4] 11.2% | [5] 20.7% | [9] 20.2%

CCCC(=O)NC(c1cccnc1)c1ccc2c(C)ccnc2c1O (stereo not given)
active: [6] 4.06% | [7] -7.84% | [8] 9.72%
inactive: [1] 26.9% | [2] 20.3% | [3] 37.8% | [4] 26.7% | [5] 36.4% | [9] 30.4%

Nc1c(C(=O)c2ccccc2)sc2nc(-c3cnccn3)cc(-c3cccs3)c12
inactive: [1] 106% | [2] 107% | [3] 96.5% | [4] 104% | [5] 100% | [6] 103% | [7] 87.1% | [8] 101% | [9] 106%

O=C(CCCCCCN1CC(=O)N2[C@@H](c3cccc(Br)c3)c3[nH]c4ccccc4c3C[C@H]2C1=O)NO
inactive: [1] 68.7% | [2] 14.8% | [3] 38% | [4] 25% | [5] 32.8% | [6] 15.2% | [9] 26.6%
active: [7] 1.57% | [8] -59.8%

CCOc1ccc2nc(NC(=O)Nc3ccccc3C)sc2c1
inactive: [1] 27% | [2] 14.9% | [3] 53.8% | [4] 48.2% | [5] 57.6% | [6] 59.6% | [7] 47.2% | [9] 54.1%

Oc1ccccc1-c1nnc(SCc2ccc(O)c3ncccc23)n1-c1ccccc1
active: [6] -60.3% | [7] -8.29% | [8] 3.79%
inactive: [1] 17.6% | [2] 14.6% | [3] 16.5% | [4] 11.5% | [5] 20.5% | [9] 14.8%

Cc1ccc(/C=C/CC(=O)Nc2ccc(C(=O)Nc3ccc(F)cc3N)nc2)cn1
inactive: [1] 52.3% | [10] 36.7% | [3] 60% | [4] 44.9% | [5] 42.9% | [6] 20.9% | [7] 21.8% | [8] 24.3%

COc1cc(/C=N/n2cnc3oc(-c4ccccc4)cc3c2=N)cc(CN2CCCC2)c1O
inactive: [3] 21.8% | [6] 91.5% | [7] 96.7% | [9] 91.6%
active: [1] -85.2% | [2] -48.2% | [4] -45.7% | [5] -68.6% | [8] -88.5%

O=C(CCCCCCN1CC(=O)N2[C@@H](c3ccccc3)c3[nH]c4ccccc4c3C[C@H]2C1=O)NO
inactive: [1] 91.4% | [2] 41.9% | [3] 67.1% | [4] 51.7% | [5] 59.6% | [6] 41.7% | [7] 18.8% | [8] 30.8% | [9] 47%

Cc1nn(-c2ccc(Cl)cc2)c(C)c1N=Nc1ccc2oc(=O)ccc2c1
inactive: [1] 81.4% | [2] 94.5% | [3] 97.3% | [4] 82.8% | [5] 80.3% | [6] 84.3% | [7] 80.5% | [9] 82.5%

N#Cc1c(-c2cccs2)cc(-c2cnccn2)nc1SCC(=O)NNC(=S)Nc1ccc(F)cc1
inactive: [1] 102% | [2] 116% | [3] 94.7% | [4] 101% | [5] 99.3% | [6] 89.5% | [7] 87.8% | [9] 114%

O=C1[C@H]2Cc3c([nH]c4ccccc34)[C@H](c3ccc(Cl)cc3)N2C(=O)CN1C1CCN(Cc2c(Cl)cccc2Cl)CC1
inactive: [1] 39.5% | [2] 18.2% | [4] 69.5% | [5] 49.3% | [6] 66.3% | [7] 88.8% | [9] 98.8%

COc1cc2cc(Oc3ccc(NC(=O)Nc4cc(C(F)(F)F)cc(C(F)(F)F)c4)cc3)c(C)nc2cc1OCCN(C)C
inactive: [1] 103% | [2] 120% | [3] 103% | [4] 107% | [5] 110% | [6] 102% | [7] 93.1% | [8] 108% | [9] 110%

O=C(Nc1ccccc1)Nc1nc2ccc([N+](=O)[O-])cc2s1
inactive: [3] 13.9% | [9] 20.2%
active: [1] 8.64% | [2] 9.17% | [4] 6.41% | [5] 4% | [6] -46.5% | [7] 1.73%

O=C(CN1C(=O)S/C(=C\c2ccccc2)C1=O)Nc1ccc(C(=O)/C=C/c2cc3ccccc3nc2Cl)cc1
inactive: [1] 88.5% | [2] 94.8% | [3] 86.2% | [4] 93.4% | [5] 81.6% | [6] 24.3% | [7] 66.2% | [8] 73.3% | [9] 95.8%

O=[N+]([O-])c1ccc(-c2nnc(SCc3ccc(O)c4ncccc34)o2)cc1
active: [6] -6.14%
inactive: [1] 10.9% | [2] 47.4% | [4] 16.2% | [5] 15% | [7] 25.3% | [8] 25% | [9] 38.9%

N/C(=N\c1nc2ccc([N+](=O)[O-])cc2s1)C(Cl)(Cl)Cl
inactive: [1] 70.8% | [2] 30.7% | [3] 61.2% | [4] 43.9% | [5] 49.1% | [6] 83.8% | [7] 54.7% | [9] 72.2%

Nc1ccc(-c2nnc(SCc3ccc(O)c4ncccc34)o2)cc1
inactive: [1] 10.2% | [9] 10.6%
active: [2] 8.36% | [3] 8.55% | [4] -6.47% | [5] 0.0718% | [6] -20.5% | [7] -54.4%

COc1cc(/C=N/n2cnc3oc(-c4ccccc4)cc3c2=N)cc(CN2CCN(C)CC2)c1O
inactive: [1] 81.4% | [2] 48.3% | [3] 110% | [4] 108% | [5] 77.7% | [6] 87.9% | [7] 102% | [9] 94.1%

CN(C)C(=O)c1ccccc1-n1cnc2ccccc2c1=O
inactive: [1] 97.5% | [2] 103% | [3] 95.2% | [4] 99.3% | [5] 97.2% | [6] 101% | [7] 96.9% | [9] 103%

N/C(=N\c1nc2c(Cl)cccc2s1)C(Cl)(Cl)Cl
inactive: [1] 81.3% | [2] 46.8% | [3] 72.7% | [4] 57.3% | [5] 65% | [6] 96.1% | [7] 75.4% | [8] 62.4% | [9] 83.3%

CN(c1ccc(F)cc1)S(=O)(=O)c1ccc(-c2cnc(C3CC3)o2)cc1
inactive: [1] 17.9% | [2] 13.9% | [4] 23.3% | [5] 17.8% | [6] 26.8% | [7] 30.5% | [9] 56.7%
